Source: PubChem BioAssay AID1578 (Sanford-Burnham Center for Chemical Genomics, 2009)
Among all 290,000 compounds or so, about 3,000 (1%) were called active. The entries come from a sample that favours actives as a whole. A number with no mark means an inactive call. Rule as the data show it: active = inhibition mostly above about 36% (no sharp cut-off); inactive = mostly below about 34%.

Experiment: NOD1 signaling inhibitors, primary screen, cell-based, luminescence, uHTS (AID 1578);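 also: HEK-293T reporter cells stimulated with the NOD1 agonist gamma-tri-DAP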
Conditions: NOD1-driven NF-kB luciferase reporter cells, at 4 µM, active compounds read high

Structure (SMILES) | inhibition
CC(C)CC(=O)NC(C)C(c1cccs1)N1CCOCC1 (stereo not given) | -10.9%
C=CCNC(=S)N/N=C/c1ccc(-c2ccc(OC)cc2)o1 | 59.5% (active)
CN1c2cccc3cccc(c23)N(C)C1(C)C | 9.4%
Cc1cccc(COCC(CC(C)C)N2CCN(C(=O)c3ccc(C(F)(F)F)cc3)CCC2=O)c1 (stereo not given) | -5.2%
Cn1c(=O)c2nc(Cl)c(-c3ccccc3)nc2n(C)c1=O | -30.8%
Cc1cccc(C)c1NC(=O)C1C2C=CC(C2)C1C(=O)O (stereo not given) | -40.2%
Cc1ccc(C2=NN(C3=NN=C(N)Cc4ncnn43)C(O)(C(F)(F)F)C2)cc1 (stereo not given) | -15.4%
COc1cc(S(=O)(=O)n2nc(C)cc2C)ccc1Cl | -30.9%
CCOc1ccc(/C=C/C(=O)C(C(N)=O)=C2SCCS2)cc1 | 8.8%
O=C(CCC(=O)Nc1cc(C(F)(F)F)ccc1Cl)N/N=C\c1cc([N+](=O)[O-])ccc1O | 3%
CC(C)NC(=O)CSc1nnc(-c2ccc3ncccc3c2)n1C | -3.6%
N#CC(C#N)=C(Nc1ccccc1)c1ccccc1 | 32.8% (active)
O=c1c2sc(-c3ccccc3)cc2nc2n1CCC2 | -26.3%
CC(=O)N/C(=C/c1ccc([N+](=O)[O-])cc1)C(=O)O | -71.3%
Cc1ccc(C(=O)/C=C/c2cc(Br)cc(Br)c2O)o1 | 89.5% (active)
Cc1ccc(-c2nnn(Cc3nc(N)nc(N4CCOCC4)n3)n2)cc1 | 5.1%
COc1ccc(-n2ncc3c(N4CCC(C)CC4)ncnc32)cc1 | -5.4%
CC1Cc2cc(S(=O)(=O)N3CCC(C(N)=O)CC3)ccc2N1C(=O)C1CC1 (stereo not given) | -42.9%
COc1ccc(C(=O)NC2CCCc3c2cnn3-c2cccc(C)c2C)o1 (stereo not given) | 0.8%
COc1ccc(-c2ccc3ccccc3n2)cc1 | -47%
COc1ccc(C(C)NC(=S)NCc2ccc(F)cc2)cc1 (stereo not given) | 55.1% (active)
Cn1ccs/c1=N\C(=O)Nc1cccc(C(F)(F)F)c1 | -21.9%
Cn1c(N)c(C(=O)COC(=O)c2ccc(Cl)c(S(=O)(=O)N3CCCC3)c2)c(=O)n(C)c1=O | 14.5%
COc1ccc(-c2nc(N3CCC(C)CC3)[nH]c(=O)c2C#N)cc1 | 73.1% (active)
CC[n+]1c(/C=C2\C=C(C)CC(C)(C)C2)sc2ccccc21 | 20.8%

Structure (SMILES) | inhibition
CCOC(=O)c1cnn(-c2nc3sc4c(c3c(=O)[nH]2)CCCC4)c1N | 63.7% (active)
CN1CCN(c2ccc(NC(=O)c3ccco3)cc2Cl)CC1 | -46.7%
COC(=O)c1ccc(N2CCN(S(=O)(=O)c3ccccc3)CC2)c([N+](=O)[O-])c1 | -18.3%
COCCNC(=O)CCCC(=O)NCCOC | -16.8%
CC(=O)Nc1cccc(NC(=O)CSc2nc3ccccc3o2)c1 | 43.3%
Cc1cccc(NC(=O)Cc2c(F)cccc2Cl)n1 | -46.6%
COC(=O)c1ccccc1NC(=O)Cn1cnc2cc(C)c(C)cc21 | -3.9%
NC(=O)C1CCN(c2ccc(S(=O)(=O)N3CCCCC3)cn2)CC1 | -25.2%
O=C(Cc1ccc(-n2c(=O)c3ccccc3n(Cc3cccc([N+](=O)[O-])c3)c2=O)cc1)NCC1CCCO1 (stereo not given) | 5.4%
Fc1cccc2sc(Nc3nnc(-c4ccccc4)o3)nc12 | 52.7%
COc1cc(S(=O)(=O)NCc2ccccc2)ccc1Br | -7.9%
CCCCNC(=S)N/N=C1\C(=O)c2cccc3cccc1c23 | -56.3%
COc1ccc(C2C(C#N)=C(N)Oc3c2c(C)nn3-c2ccccc2)cc1Cn1nc(C)c([N+](=O)[O-])c1C (stereo not given) | 85% (active)
COc1ccc(C2c3cc(OC)c(OC)cc3CCN2C(=O)c2ccccc2)cc1OC (stereo not given) | -31.9%
COc1ccc(-c2csc(NC(=S)NC(=O)c3ccc(S(=O)(=O)N(C)C)cc3)n2)cc1OC | -1.9%
Cc1cccc(NC(=S)N=Nc2c(O)[nH]c3ccccc23)c1 | -18.3%
COc1ccc(C(=O)C[n+]2ccc3ccccc3c2C)cc1 | -2.3%
O=C(NN=C1CCCC1)c1cc(Br)ccc1O | -58.6%
O=C1NN(c2ccccc2)C(=O)/C1=C/c1ccc(Sc2cccc3ccccc23)o1 | 74.7% (active)
N#C/C(=C\c1ccc2c(c1)OCCO2)C(=O)Nc1ccc(C(=O)O)cc1 | 1.3%
Cc1ccc(CNC(=O)C2CC3Cn4c(nc5cc(C)c(C)cc54)C3N2C)o1 (stereo not given) | -2.6%
CCN1C(=O)S/C(=C/c2ccc(Sc3nc4ccccc4[nH]3)o2)C1=O | 38.6%
CC1=CC(C)(C)N(C(=O)CN2C(=O)c3ccccc3C2=O)c2ccccc21 | -18.1%
COc1ccc(-c2ccc(SC)nn2)cc1 | -8.7%
O=C1c2ccccc2C2=Nc3ccccc3SC(c3cccc(F)c3)C12 (stereo not given) | 49.7%
